Test results from PubChem BioAssay AID1159580 (chemical genetic matrix, 2015).
About 2,000 (36%) of roughly 5,500 compounds were called active. Roughly 18% stayed inconclusive and do not appear here. No stated cut-off is given here; in the data, active means normalized growth mostly below about 0.91 (no sharp cut-off); inconclusive means no clear call, values can overlap the other calls; inactive means mostly above about 0.92. The list shows a part of the results.

Test: chemical genetic growth profiling, strain panel (AID 1159580);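 further: tested at 20 µM; growth read once vehicle control cultures reached saturation at 30 °C; 1 = growth at the plate median or of vehicle wells; lower values mean less growth of the strain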
Settings: S. cerevisiae deletion strains, growth OD
[1] = locus YAR019C, strain CDC15, hits give low values
[2] = locus YBL105C, strain PKC1, hits give low values
[3] = locus YBR135W, strain CKS1, hits give low values
[4] = locus YBR136W, strain MEC1, hits give low values
[5] = locus YBR160W, strain CDC28, hits give low values
[6] = locus YDL017W, strain CDC7, hits give low values
[7] = locus YDL028C, strain MPS1, hits give low values
[8] = locus YDL101C, strain DUN1, hits give low values
[9] = locus YDL108W, strain KIN28, hits give low values
[10] = locus YDL132W, strain cdc53, hits give low values
[11] = locus YDL214C, strain PRR2, hits give low values
[12] = locus YDR052C, strain DBF4, hits give low values
[13] = locus YDR054C, strain cdc34, hits give low values
[14] = locus YDR226W, strain ADK1, hits give low values
[15] = locus YDR477W, strain SNF1, hits give low values
[16] = locus YER123W, strain YCK3, hits give low values
[17] = locus YER133W, strain GLC7, hits give low values
[18] = locus YFL009W, strain cdc4, hits give low values
[19] = locus YFL029C, strain CAK1, hits give low values
[20] = locus YFR003C, strain YPI1, hits give low values
[21] = locus YFR019W, strain FAB1, hits give low values
[22] = locus YFR028C, strain CDC14, hits give low values
[23] = locus YGR040W, strain KSS1, hits give low values
[24] = locus YGR052W, strain FMP48, hits give low values
[25] = locus YGR092W, strain DBF2, hits give low values
[26] = locus YHR030C, strain SLT2, hits give low values
[27] = locus YHR079C, strain IRE1, hits give low values
[28] = locus YHR082C, strain KSP1, hits give low values
[29] = locus YHR205W, strain SCH9, hits give low values
[30] = locus YIL147C, strain SLN1, hits give low values
[31] = locus YJL095W, strain BCK1, hits give low values
[32] = locus YJL128C, strain PBS2, hits give low values
[33] = locus YJL157C, strain FAR1, hits give low values
[34] = locus YJR016C, strain ILV3, hits give low values
[35] = locus YJR066W, strain TOR1 (second series), hits give low values
[36] = locus YJR066W, strain TOR1, hits give low values
[37] = locus YKL048C, strain ELM1, hits give low values
[38] = locus YKL067W, strain YNK1, hits give low values
[39] = locus YKL101W, strain HSL1, hits give low values
[40] = locus YKL193C, strain SDS22, hits give low values
[41] = locus YKL203C, strain TOR2, hits give low values
[42] = locus YLR113W, strain HOG1, hits give low values
[43] = locus YLR133W, strain CKI1, hits give low values
[44] = locus YLR403W, strain SFP1, hits give low values
[45] = locus YML070W, strain DAK1, hits give low values
[46] = locus YMR001C, strain CDC5, hits give low values
[47] = locus YMR205C, strain PFK2 (second series), hits give low values
[48] = locus YMR277W, strain FCP1, hits give low values
[49] = locus YNL006W, strain LST8, hits give low values
[50] = locus YNL020C, strain ARK1, hits give low values
[51] = locus YNL161W, strain CBK1, hits give low values
[52] = locus YNL183C, strain NPR1, hits give low values
[53] = locus YNL207W, strain RIO2, hits give low values
[54] = locus YNL222W, strain SSU72, hits give low values
[55] = locus YNL307C, strain MCK1 (second series), hits give low values
[56] = locus YOL078W, strain AVO1, hits give low values
[57] = locus YOL136C, strain PFK27, hits give low values
[58] = locus YOR061W, strain CKA2, hits give low values
[59] = locus YOR119C, strain RIO1, hits give low values
[60] = locus YOR231W, strain MKK1, hits give low values
[61] = locus YOR329C, strain SCD5, hits give low values
[62] = locus YPL031C, strain PHO85, hits give low values
[63] = locus YPL153C, strain RAD53, hits give low values
[64] = locus YPL204W, strain HRR25, hits give low values
[65] = locus YPL209C, strain IPL1, hits give low values
[66] = locus YPL256C, strain CLN2, hits give low values
[67] = locus YPR025C, strain CCL1, hits give low values
[68] = locus YPR106W, strain ISR1, hits give low values
[69] = locus YPR111W, strain DBF20, hits give low values
[70] = strain NNK1, hits give low values
[71] = strain TSCII, hits give low values

Measured: normalized growth

Cc1c(-c2ccnn2C(=O)c2ccco2)cnn1-c1ccccc1
inactive: [1] 0.954 | [2] 0.957 | [3] 0.958 | [4] 0.954 | [5] 0.957 | [6] 0.964 | [7] 0.93 | [8] 0.978 | [9] 0.954 | [10] 0.953 | [11] 0.904 | [12] 0.982 | [13] 0.952 | [14] 0.953 | [15] 0.861 | [16] 0.925 | [17] 0.915 | [18] 0.936 | [19] 0.954 | [20] 0.959 | [21] 0.945 | [22] 0.94 | [23] 0.872 | [24] 0.966 | [25] 0.917 | [27] 0.909 | [28] 0.953 | [29] 0.909 | [30] 0.958 | [31] 0.842 | [32] 0.908 | [33] 0.916 | [34] 0.962 | [35] 0.828 | [36] 0.89 | [37] 0.972 | [38] 0.908 | [39] 0.894 | [40] 0.959 | [41] 0.965 | [43] 0.917 | [44] 0.873 | [45] 0.895 | [46] 0.953 | [47] 0.939 | [48] 0.938 | [49] 0.953 | [50] 0.931 | [51] 0.974 | [52] 0.953 | [53] 0.958 | [54] 0.943 | [55] 0.894 | [56] 0.958 | [57] 0.898 | [58] 0.909 | [59] 0.919 | [60] 0.885 | [61] 0.974 | [62] 0.858 | [63] 0.873 | [64] 0.851 | [65] 0.969 | [67] 0.957 | [68] 0.957 | [69] 0.917 | [70] 0.964 | [71] 0.94
active: [26] 0.739 | [42] 0.799 | [66] 0.825

Cc1c(C(=O)N(Cc2ccccc2)Cc2cccs2)cnn1-c1ccc(Cl)cc1
inactive: [1] 0.992 | [2] 0.989 | [3] 0.984 | [4] 0.981 | [5] 0.981 | [6] 0.998 | [7] 0.985 | [8] 0.99 | [9] 0.985 | [10] 0.976 | [11] 0.947 | [12] 1 | [13] 0.987 | [14] 0.996 | [15] 0.946 | [16] 0.94 | [17] 0.957 | [18] 0.986 | [19] 0.988 | [20] 0.99 | [21] 0.963 | [22] 0.981 | [23] 0.938 | [24] 1.03 | [25] 0.967 | [26] 0.934 | [27] 0.953 | [28] 1.03 | [29] 0.919 | [30] 0.997 | [31] 0.945 | [32] 0.967 | [33] 0.935 | [34] 0.982 | [35] 0.883 | [36] 1.02 | [37] 0.97 | [38] 0.968 | [39] 0.94 | [40] 0.982 | [41] 0.997 | [42] 0.925 | [43] 0.936 | [44] 0.915 | [45] 0.926 | [46] 0.987 | [47] 0.944 | [48] 0.989 | [49] 1.01 | [50] 0.945 | [51] 0.995 | [52] 0.995 | [53] 0.989 | [54] 0.99 | [55] 0.95 | [56] 0.989 | [57] 0.926 | [58] 0.95 | [59] 1 | [60] 0.888 | [61] 0.99 | [62] 0.962 | [63] 0.926 | [64] 0.931 | [65] 0.988 | [66] 0.922 | [67] 0.99 | [68] 0.974 | [69] 0.972 | [70] 0.986 | [71] 0.973
